Compound activity (PubChem BioAssay)
Rows were chosen to be rich in hits. Some 5.3% of all compounds tested hit in one or more screens of this group.
Tau FP inhib: inhibitors of human tau fibril formation; P10636; K18 P301L tau heparin fibrillization, Alexa594 FP, 6 h; Potency, µM (series often up to 57.7 µM), hits mostly inhibitors; 0.39% of 280,000 active; AID 1468; note: nearly all actives have a fitted effect of over 55% in size
Target sequence (P10636 561-689 P618L limits assumed): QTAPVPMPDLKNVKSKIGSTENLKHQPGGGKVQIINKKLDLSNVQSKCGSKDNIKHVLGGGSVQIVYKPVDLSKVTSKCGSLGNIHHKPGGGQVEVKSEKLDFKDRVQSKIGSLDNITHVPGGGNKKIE
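Read-out: fluorescence polarization of Alexa 594-labeled tau (0.24 uM), 555 nm excitation, 632 nm emission. Mixtures held 15 uM unlabeled K18 P301L, compound and 20 uM heparin, pH 7 acetate buffer, incubated 6 hr at 37 C.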
Tau fibril ThT: tau fibrillization inhibition (ThT binding); 2.1% of 270,000 active; Potency, µM (titrated, usually from 57.4 µM), actives largely listed as inhibitors; P10636; recombinant tau K18 P301L, heparin-induced fibrillization, ThT fluorescence; AID 1460; note: nearly all actives have a fitted effect of over 55% in size
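Heparin-induced fibrillization of the P301L-mutant K18 repeat-domain fragment of human tau was followed by ThT binding in quantitative high-throughput format.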
Coupling enz: counter-screen for Giardia aldolase inhibitors: coupling enzyme system | 0.67% of 290,000 active | activity change, negative = inhibition, % at 58.2 µM, hits read low | coupling enzyme system counterscreen, AmpLite Red fluorescence; in the data active = activity change below about -30%
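Final compound at 57.5 uM, incubated 10 min at RT with coupling enzyme reagent (glyceraldehyde-3-phosphate), then 20 min with substrate and AmpLite Red detection. Fluorescence read at 525/598 nm; tests interference with the coupling assay, not aldolase inhibition.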
JMJD2E inh: blocks human JMJD2E demethylase activity. B2RXH2. JMJD2E catalytic domain, FDH-coupled NADH fluorescence (FDH is formaldehyde dehydrogenase). Potency, µM (highest dose often 57.1 µM), actives largely listed as inhibitors. 1.6% of 230,000 active. AID 2147; active = well fitted inhibition curve with a large enough effect, not every such curve was filed as active; inconclusive = small, poorly fitted or top-dose-only effect, or another doubt; inactive = no such curve, though single readings can be large or run the other way; note: nearly all actives have a fitted effect of over 50% in size
Target sequence (B2RXH2 1-337 limits assumed): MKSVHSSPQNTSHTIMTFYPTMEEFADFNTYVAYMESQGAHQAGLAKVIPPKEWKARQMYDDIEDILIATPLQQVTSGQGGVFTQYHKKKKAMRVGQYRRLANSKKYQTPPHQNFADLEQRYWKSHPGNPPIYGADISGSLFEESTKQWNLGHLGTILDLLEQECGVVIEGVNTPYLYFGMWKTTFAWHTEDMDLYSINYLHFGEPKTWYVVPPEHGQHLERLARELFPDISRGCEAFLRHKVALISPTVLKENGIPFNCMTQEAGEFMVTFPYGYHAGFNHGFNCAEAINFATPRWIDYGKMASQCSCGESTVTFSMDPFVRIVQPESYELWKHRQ
Sfp inh: inhibitors of Bacillus subtilis Sfp phosphopantetheinyl transferase. Q9F4F7. Biochemical Sfp PPTase activity, qHTS. Potency, µM, most hits filed as inhibitors. 3.5% of 310,000 active;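 note: the enzyme is Sfp with the accession as filed and its product quenches rhodamine fluorescence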
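Sfp 15 nM + cpd, 15 min RT; start w/ rhodamine-CoA 5 uM, BHQ-2-YbbR 12.5 uM (final); 50 mM Hepes pH 7.6, 10 mM MgCl2, 0.01% NP-40, 0.01% BSA; read 525/598 nm at 0 and 30 min.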
Tau fluor cs: counter-screen for tau fibril formation inhibitors; tau K18 P301L (four-repeat tau fragment) Alexa594 fluorescence, heparin fibrillization; Potency, µM (highest dose often 57.7 µM); 0.93% of 280,000 active; note: nearly all actives have a fitted effect of over 55% in size
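Human K18 P301L tau (15 uM unlabeled plus 0.24 uM Alexa 594-labeled, final) in 100 mM sodium acetate pH 7 was mixed with compound and 20 uM heparin and incubated 6 hr at 37 C.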
Each line names hits and unclear results; the compound was inactive in the other large screens; ! = repeats disagree; [ ] = dose if it differs, or a comment. Unless noted, calls come from the whole dose curve; as a rule, active = well fitted curve in the direction sought with a large enough effect; inconclusive = small, poorly fitted or top-dose-only effect, or another doubt; inactive = no such curve, though single readings can be large; an effect the other way counts as inactive or inconclusive.

O=C(c1ccccc1)c1ccc2nc(Nc3cc(Cl)ccc3O)c3nncn3c2c1	Tau FP inhib inconclusive, Tau fluor cs 18µM[quencher] (no result: Coupling enz, JMJD2E inh, Sfp inh)
CC(=O)c1ccc(Nc2nc3ccccc3nc2-n2nc(C)cc2C)cc1	Tau FP inhib inconclusive, Tau fluor cs inconclusive (no result: Coupling enz, JMJD2E inh, Sfp inh)
CCC(C)(C)n1nnnc1C(c1cc2ccc(OC)cc2[nH]c1=O)N1CCN(C2CCCCC2)CC1 (stereo not given)	JMJD2E inh inconclusive
O=C(Cc1ccc(Cl)cc1)Nc1ccc(NC(=O)c2ccccc2)cc1	Sfp inh inconclusive
CC1(C)CC(=O)C2=C(C1)N(Cc1ccco1)C(=O)C2(NC(=O)c1ccc(Cl)cc1Cl)C(F)(F)F (stereo not given)	none
CN(C)c1nc(N/N=C/c2ccccc2O)nc(Nc2ccc(F)cc2)n1	Tau FP inhib inconclusive, Tau fibril ThT inconclusive, JMJD2E inh 28µM, Tau fluor cs 8.9µM[quencher]
Cc1ccc(-c2csc3nc4cc(C(N)=O)ccc4c(=O)n23)cc1	JMJD2E inh inconclusive, Sfp inh 79.4µM
CCOC(=O)C1=C(C)NC2=C(C(=O)c3ccccc32)C1c1ccc([N+](=O)[O-])o1 (stereo not given)	Tau fibril ThT inconclusive, Sfp inh 35.5µM, Tau fluor cs inconclusive
O=C(Nc1cccc(Br)c1)N1CCC(CN2CCCCCC2)CC1	Tau FP inhib inconclusive, Tau fibril ThT inconclusive (no result: Coupling enz, JMJD2E inh, Sfp inh)
COc1ccc(-c2cc(C(=O)NCc3cccs3)no2)cc1	none
O=C(O)/C=C/C(=O)Nc1ccccc1C(=O)Nc1ccccc1	Sfp inh 79µM
COc1cccc2oc3cc(C#Cc4ccccn4)ccc3c(=O)c12	Sfp inh 40µM (no result: Tau FP inhib, Tau fibril ThT, JMJD2E inh, Tau fluor cs)
CC(=O)c1ccc(-c2c(C3C4C=CCCC4(C)C(=O)N3Cc3ccccc3)ccc3ccccc23)cc1 (stereo not given)	none (no result: Tau FP inhib, Tau fibril ThT, JMJD2E inh, Tau fluor cs)
O=C(CSc1nnc(NC(=O)c2ccccc2)s1)NCC1CCCO1 (stereo not given)	none (no result: Tau FP inhib, Tau fibril ThT, JMJD2E inh, Tau fluor cs)
CCC1CC=CC2C1C(=O)N(Cc1ccccc1)C2c1ccc2ccccc2c1 (stereo not given)	none (no result: Tau FP inhib, Tau fibril ThT, JMJD2E inh, Tau fluor cs)
CC1(C)c2ccccc2N2CC(=O)N(CC(N)=O)C21C (stereo not given)	Tau FP inhib inconclusive, Tau fibril ThT inconclusive, Tau fluor cs 32µM[fluorescent]
Cc1nn(-c2ccccc2)c(N)c1N=Nc1ccc2ccccc2c1	Tau fibril ThT 5µM, Sfp inh inconclusive, Tau fluor cs 16µM[quencher]
CC(C)CCn1c(=O)c2sccc2n2c(CCCC(=O)NCCc3ccccc3)nnc12	none (no result: Coupling enz, JMJD2E inh, Sfp inh)
Cc1ccc(S(=O)(=O)Nc2ccccc2C(=O)Nc2nc(-c3ccc(F)cc3)cs2)cc1	none
CCOC(=O)COc1ccccc1C1C(C(=O)OC)=C(C)NC2=C1C(=O)c1ccccc12 (stereo not given)	Tau fibril ThT 14.1µM, Tau fluor cs 14.1µM[quencher] (no result: Coupling enz, JMJD2E inh, Sfp inh)
O=C(COc1ccc(C(=O)O)cc1)Nc1cccc(C(F)(F)F)c1	none
Cc1ccc(C(=O)CSC2=NC(N)=C(C#N)C3(CCCCC3)C2C(N)=O)cc1 (stereo not given)	Tau FP inhib inconclusive, Tau fibril ThT 25.1µM, Sfp inh 44.7µM
NC(=S)n1[nH]c(-c2ccc([N+](=O)[O-])cc2)c(N=Nc2cccc([N+](=O)[O-])c2)c1=O	Tau fibril ThT 11.2µM, JMJD2E inh inconclusive, Tau fluor cs inconclusive
COc1ccc(C(NC(=O)/C=C/c2ccco2)c2ccc(OC)c(OC)c2)cc1 (stereo not given)	Sfp inh 20µM
Cc1ccc(C)n1-c1nc(=S)[nH][nH]1	JMJD2E inh inconclusive, Sfp inh 14µM
Cc1nn(-c2ccccc2)c2c1C(c1ccncc1)C(C#N)=C(N)O2 (stereo not given)	Tau FP inhib inconclusive, Tau fibril ThT inconclusive, Sfp inh inconclusive
CC(C)C(=O)NC(c1ccccc1)c1cc([N+](=O)[O-])c2cccnc2c1O (stereo not given)	Tau fibril ThT inconclusive, JMJD2E inh inconclusive
CC(=O)C(=Nc1ccccc1Cl)NNc1ccc(Cl)cc1	Tau FP inhib inconclusive, Tau fibril ThT 6.3µM, Tau fluor cs inconclusive
COc1ccccc1CNC(=O)COC(=O)CNS(=O)(=O)c1ccc(C)cc1	Sfp inh 28µM (no result: Tau FP inhib, Tau fibril ThT, Coupling enz, JMJD2E inh, Tau fluor cs)
Cn1c(O)c(C2=c3ccccc3=NC2=O)sc1=Nc1ccc(Cl)cc1	Tau fibril ThT 10µM, Tau fluor cs inconclusive
CC1CCCC(C)N1/N=C/c1ccc(O)c(O)c1 (stereo not given)	Sfp inh 44.7µM (no result: Tau FP inhib, Tau fibril ThT, JMJD2E inh, Tau fluor cs)
O=C(NCc1ccccc1)c1nc(S(=O)(=O)Cc2ccccc2)ncc1Cl	Tau fibril ThT inconclusive, Sfp inh inconclusive (no result: Coupling enz, JMJD2E inh)
CC(C)Nc1nc(C#N)nc(Nc2ccccc2)n1	none (no result: Tau FP inhib, Tau fibril ThT, JMJD2E inh, Sfp inh, Tau fluor cs)
Cc1cc(C)nc(N/N=C/c2ccccc2OCC(=O)O)n1	Sfp inh 6.3µM (no result: Tau FP inhib, Tau fibril ThT, JMJD2E inh, Tau fluor cs)
Brc1ccc(/C=N/Nc2nncc(-c3ccccc3)n2)o1	Tau fibril ThT inconclusive
N#CC1=C(S)N(c2ccccc2)C(c2ccc(-c3cccc(Cl)c3)o2)NC1=O (stereo not given)	Tau FP inhib inconclusive, Tau fibril ThT 22.4µM, Sfp inh 28.2µM
COc1ccccc1NS(=O)(=O)c1ccc(N/N=C/c2ccccc2OCC(=O)O)c([N+](=O)[O-])c1	Tau fibril ThT 10µM, Tau fluor cs inconclusive
COc1ccc2[nH]cc(CCO)c2c1	none (no result: Coupling enz, JMJD2E inh)
CC(=O)Nc1nonc1-c1nnc(SCc2ccccc2F)n1C	none (no result: Coupling enz, JMJD2E inh, Sfp inh)
O=C(N/N=C/c1ccc2c(c1)OCO2)c1ccc(Br)o1	none
CCOc1ccc(NC(=O)CN(C)c2ccc(S(=O)(=O)N(C(C)C)C(C)C)cn2)cc1OCC	none
